Shiga toxin inh: inhibitors of Shiga toxin in Vero cells; AID 2315; 9.2% of 290,000 active; Vero cells, Shiga toxin protein synthesis inhibition reporter; inhibition, % at 38.7 µM; in the data active = inhibition mostly above about 28%, no sharp cut-off; inactive = mostly below about 43%; also: 0% is about no effect
Pf growth 48h: inhibits P. falciparum growth in the first generation, 48 h. 5.9% of 310,000 active. AID 504832. P. falciparum luciferase growth in erythrocytes, 48 h. Potency, µM (highest dose often 28.7 µM), for the others: at the top dose activity change, negative = inhibition, most hits filed as inhibitors; also: potency is read from the fitted curve at half-maximal effect; % is scaled to controls: 0 for no effect and ±100 for the full control effect
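A one-generation exposure of luciferase-tagged malaria parasites in RPMI 1640/Albumax erythrocyte culture, 37 C and 5% CO2. Inhibition is inferred from decreased luminescence after adding detection reagent.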
HCV inh: HCV inhibition | Huh7.5.1 HCVcc-Cre infection, luciferase reporter, 44 h | Potency, µM (series often up to 41.8 µM), for inactives: at the highest dose activity change, negative = inhibition, hits mostly inhibitors | 3.4% of 340,000 active | AID 651820; also: potency is read from the fitted curve at half-maximal effect; % is scaled to controls: 0 for no effect and ±100 for the full control effect
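Infectious HCV cell culture screen: compound-treated cells (1,000/well, pre-plated 4 h) are infected with HCVcc-Cre at roughly 0.5 moi and grown 44 h. Infection is quantified by luciferase signal after 15 min substrate incubation at room temperature.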
AMA1-RON2 inh: disrupts binding of P. falciparum AMA1 to RON2; AlphaScreen AMA1-biotinylated RON2 peptide binding; Potency, µM (doses to about 58.2 µM), for the others: at the highest dose activity change, negative = inhibition, most hits filed as inhibitors; 0.2% of 360,000 active; AID 720542;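 also: potency is read from the fitted curve at half-maximal effect; 0% = vehicle wells and -100% = peptide control; nearly all actives have a fitted effect of over 45% in size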
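AMA1 (3D7) with his tag at 25 nM final met compounds first, then biotinylated RON2 peptide at 25 nM; detection used donor plus acceptor beads, 10 µg/mL apiece, read by AlphaScreen after 30 min at room temperature.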
Pf growth 96h: inhibits malaria parasite growth, 96 h; P. falciparum luciferase reporter growth, 96 h; 6.9% of 320,000 active; Potency, µM (top dose mostly 28.7 µM), inactives show top-dose activity change, negative = inhibition, actives largely listed as inhibitors; also: potency is read from the fitted curve at half-maximal effect; % is scaled to controls: 0 for no effect and ±100 for the full control effect
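Parasite growth measured via integrated firefly luciferase reporter in P. falciparum. Infected erythrocytes at 2% hematocrit, 0.05% parasitemia final were treated 96 hours at 37 C under 5% CO2, and luminescence was read.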
CHX counter: counter-screen for Shiga toxin inhibitors: cycloheximide protein synthesis inhibition | cell reporter, cycloheximide protein synthesis inhibition counterscreen | max response, % | 12% of 300,000 active; in the data active = max response mostly above about 13%, no sharp cut-off; inactive = mostly below about 14%; also: read at 38.3 µM for the half of the compounds with a filed dose; 0% is about no effect
An asterisk follows results filed as active. Most compounds without a hit are left out; they make up all but 21% or so of the library. Unless noted, calls follow the shape of the dose curve; as a rule, active = well fitted curve in the direction sought with a large enough effect; inconclusive = small, poorly fitted or top-dose-only effect, or another doubt; inactive = no such curve, though single readings can be large; an effect the other way counts as inactive or inconclusive.

Results for CC(C)NC(=O)C1(C)CN(S(C)(=O)=O)CC(=O)N1CCc1ccc(O)cc1 (stereo not drawn) ?
AMA1-RON2 inh: -1.0%

Results for CCN(CC)C(=O)C1CCCN(C(=O)c2cc(COc3cccc(OC)c3)on2)C1 (stereo not drawn) ?
Shiga toxin inh: -12.8; Pf growth 48h: 20.2%; HCV inh: -12.5%; AMA1-RON2 inh: -1.5%; Pf growth 96h: 9.28µM*; CHX counter: -1.3

Results for CCOc1ccc(NC(=O)CSc2nc(=O)n(CCCN3CCOCC3)c3c2CCC3)cc1 ?
Pf growth 48h: inconclusive; HCV inh: 6.1%; AMA1-RON2 inh: 13.3%; Pf growth 96h: 1.0%

Results for COc1ccc(C2=Nc3ccccc3NC(=O)C2N(Cc2ccc(F)cc2)C(=O)c2ccco2)cc1 (stereo not drawn) ?
AMA1-RON2 inh: -24.1%

What do the screens show for `Cc1nnsc1C(=O)NNc1ccc(C(C)(C)C)cc1`?
Shiga toxin inh: -12.6; Pf growth 48h: -7.4%; HCV inh: -15.3%; AMA1-RON2 inh: -14.9%; Pf growth 96h: -2.0%; CHX counter: -2.6

How did CC(OC(=O)C1CCN(c2ccc(C(F)(F)F)cn2)CC1)C(=O)Nc1cccc([N+](=O)[O-])c1 (stereo not drawn) do in these assays?
Pf growth 48h: 11.7µM*; HCV inh: 8.3%; AMA1-RON2 inh: -21.5%; Pf growth 96h: inconclusive

Results for Cc1nc2ccc(NC(=O)c3ccc([N+](=O)[O-])cc3)cc2s1 ?
Shiga toxin inh: 9.9; Pf growth 48h: 25.4%; HCV inh: inconclusive; AMA1-RON2 inh: 9.7%; Pf growth 96h: 93.1%; CHX counter: 14.1

How did COC(=O)c1sc(N/N=C/c2ccc(C(C)C)cc2)nc1C do in these assays?
Shiga toxin inh: 53.0*; Pf growth 48h: 9.28µM*; HCV inh: inconclusive; AMA1-RON2 inh: 36.9%; Pf growth 96h: inconclusive; CHX counter: 12.0

Results for CCOC(=O)C1(CCc2ccccc2)CCN(Cc2cnc(N(C)C)s2)CC1 ?
Shiga toxin inh: -13.0; Pf growth 48h: inconclusive; HCV inh: inconclusive; AMA1-RON2 inh: 4.8%; Pf growth 96h: -14.8%; CHX counter: -1.2

Results for Oc1ccc(N=Nc2ccc3c(c2)OCO3)c2ccccc12 ?
Shiga toxin inh: 77.9*; Pf growth 48h: inconclusive; Pf growth 96h: inconclusive; CHX counter: 58.0*

Results for Cn1c(NCc2cc(Br)ccc2O)nc2ccccc21 ?
Shiga toxin inh: 65.9*; Pf growth 48h: inconclusive; HCV inh: inconclusive; AMA1-RON2 inh: -7.7%; Pf growth 96h: 27.6%; CHX counter: 26.9*

How did Oc1ccc2ccccc2c1CNc1cnc2ccccc2c1 do in these assays?
Shiga toxin inh: 91.9*; HCV inh: 31.4%; AMA1-RON2 inh: 4.9%; Pf growth 96h: inconclusive; CHX counter: 29.4*

What do the screens show for `COc1cc(/C=N/NC(=O)C2c3ccccc3Oc3ccccc32)ccc1O`?
Shiga toxin inh: -3.8; Pf growth 48h: inconclusive; HCV inh: -17.9%; AMA1-RON2 inh: 10.1%; Pf growth 96h: 13.1µM*; CHX counter: -0.7

Results for O[C@@H]1CN(Cc2ccc(-n3cccn3)cc2)CC[C@H]1N1CCN(c2ccccc2F)CC1 ?
Pf growth 48h: inconclusive; HCV inh: 8.91µM*; AMA1-RON2 inh: -2.3%; Pf growth 96h: 10.4µM*; CHX counter: -1.1

What do the screens show for `COc1ccc(CN(C)CCCn2cnc3c(OC)ncnc32)cc1OC`?
AMA1-RON2 inh: 1.1%

How did CCN(CC(=O)Nc1c(F)cccc1F)C(=O)c1cccn1C do in these assays?
AMA1-RON2 inh: -10.6%

Results for CCCCN(C)C(=O)C1CCCN(S(=O)(=O)c2ccc3c(c2)CC(C)N3C(=O)C2CC2)C1 (stereo not drawn) ?
Shiga toxin inh: 0.8; Pf growth 48h: inconclusive; HCV inh: -23.8%; AMA1-RON2 inh: 11.7%; Pf growth 96h: 13.1µM*; CHX counter: 20.6

What do the screens show for `N#C/C(=C\c1cccnc1)c1ccccn1`?
Shiga toxin inh: 25.0; Pf growth 48h: 4.0%; HCV inh: -3.9%; AMA1-RON2 inh: 6.0%; Pf growth 96h: inconclusive; CHX counter: 10.8*

Results for Cn1c(=O)c2c(nc(NCc3ccc4c(c3)OCO4)n2Cc2ccccc2)n(C)c1=O ?
Shiga toxin inh: -3.7; Pf growth 48h: 13.1µM*; HCV inh: inconclusive; AMA1-RON2 inh: 3.2%; Pf growth 96h: -21.2%; CHX counter: -2.6

Results for CC(=O)c1c(C)[nH]c(C(=O)OCC(=O)Nc2cccc(S(=O)(=O)N3CCCC3)c2)c1C ?
Shiga toxin inh: -12.2; Pf growth 48h: 5.86µM*; HCV inh: inconclusive; AMA1-RON2 inh: -3.9%; Pf growth 96h: 0.828µM*; CHX counter: -5.1

Results for Cc1cc(C)n(CC(=O)c2ccc(Cl)cc2)n1 ?
Shiga toxin inh: -7.4; Pf growth 48h: 22.5%; HCV inh: -2.5%; AMA1-RON2 inh: 31.5%; Pf growth 96h: 13.3%; CHX counter: -1.5

Results for Cc1nc(C(F)(F)F)ccc1C(=O)N1CCC1(C)C(=O)NS(=O)(=O)c1ccc(C#N)cc1 (stereo not drawn) ?
AMA1-RON2 inh: -0.9%

How did c1ccc(-c2nc(N3CCOCC3)s[n+]2-c2ccccc2)cc1 do in these assays?
Shiga toxin inh: 40.0*; Pf growth 48h: 79.1%; HCV inh: -7.1%; AMA1-RON2 inh: 5.0%; Pf growth 96h: 91.5%; CHX counter: 57.2*

What do the screens show for `N#CC1=C(N)Oc2n[nH]c(-c3ccccc3)c2C1c1cccnc1` (stereo not drawn)?
Shiga toxin inh: -11.3; Pf growth 48h: -29.5%; HCV inh: 5.0%; AMA1-RON2 inh: -5.0%; Pf growth 96h: -7.3%; CHX counter: 3.4

Results for COc1ccc(CNC(=O)CCC(=O)Nc2ccc(Cl)cc2)cc1 ?
Shiga toxin inh: -8.5; Pf growth 48h: 8.3%; HCV inh: 6.3%; AMA1-RON2 inh: 1.2%; Pf growth 96h: -4.9%; CHX counter: 0.9

What do the screens show for `COc1cc(N)c(Cl)cc1C(=O)OCC(=O)c1cccs1`?
Shiga toxin inh: 54.0*; Pf growth 48h: 14.3%; HCV inh: -21.5%; AMA1-RON2 inh: -1.8%; Pf growth 96h: -4.5%; CHX counter: 19.4

What do the screens show for `CCN(C(=O)COC(=O)c1cc(C)oc1C)c1c(N)n(Cc2ccccc2)c(=O)[nH]c1=O`?
Pf growth 48h: inconclusive; HCV inh: -5.7%; AMA1-RON2 inh: -5.6%; Pf growth 96h: -11.6%

Results for Cc1ccc(-c2c(CC(=O)O)c(C)nc3sc4c(c23)CCCC4)cc1 ?
Shiga toxin inh: -8.0; Pf growth 48h: 14.6%; HCV inh: 11.1%; AMA1-RON2 inh: -7.9%; Pf growth 96h: 7.4%; CHX counter: -5.4
